Source: PubChem BioAssay
Active and inactive are the calls of the source. The rule behind the calls is not given here. Where a SMILES comes first, the peptide text is derived from it. The star is where a group is joined. Boc = CC(C)(C)OC(=O)*

Tests used:
[1] = tested on: Botulinum neurotoxin type F light chain protease (Clostridium botulinum); assay: Clostridium botulinum type F light chain protease inhibitors, microsphere substrate cleavage, validation (AID 588459); details: multiplex microsphere protease substrate cleavage assay, flow cytometry; at 10 µM; active compounds read high
[2] = target: Botulinum neurotoxin type A (Clostridium botulinum) (UniProt P0DPI0); assay: BoNT/A light chain protease inhibitors, biochemical, multiplex microsphere flow cytometry, validation set (AID 588460); details: at 10 µM, active compounds read high
[3] = target: Lethal factor (Bacillus anthracis) (UniProt P15917); assay: Bacillus anthracis lethal factor inhibition, microsphere flow cytometry protease assay, validation at 10 µM (AID 588461); details: multiplex microsphere protease cleavage assay, active compounds read high

Measured: inhibition

Lethal factor (Bacillus anthracis), sequence (P15917 whole entry, looked up): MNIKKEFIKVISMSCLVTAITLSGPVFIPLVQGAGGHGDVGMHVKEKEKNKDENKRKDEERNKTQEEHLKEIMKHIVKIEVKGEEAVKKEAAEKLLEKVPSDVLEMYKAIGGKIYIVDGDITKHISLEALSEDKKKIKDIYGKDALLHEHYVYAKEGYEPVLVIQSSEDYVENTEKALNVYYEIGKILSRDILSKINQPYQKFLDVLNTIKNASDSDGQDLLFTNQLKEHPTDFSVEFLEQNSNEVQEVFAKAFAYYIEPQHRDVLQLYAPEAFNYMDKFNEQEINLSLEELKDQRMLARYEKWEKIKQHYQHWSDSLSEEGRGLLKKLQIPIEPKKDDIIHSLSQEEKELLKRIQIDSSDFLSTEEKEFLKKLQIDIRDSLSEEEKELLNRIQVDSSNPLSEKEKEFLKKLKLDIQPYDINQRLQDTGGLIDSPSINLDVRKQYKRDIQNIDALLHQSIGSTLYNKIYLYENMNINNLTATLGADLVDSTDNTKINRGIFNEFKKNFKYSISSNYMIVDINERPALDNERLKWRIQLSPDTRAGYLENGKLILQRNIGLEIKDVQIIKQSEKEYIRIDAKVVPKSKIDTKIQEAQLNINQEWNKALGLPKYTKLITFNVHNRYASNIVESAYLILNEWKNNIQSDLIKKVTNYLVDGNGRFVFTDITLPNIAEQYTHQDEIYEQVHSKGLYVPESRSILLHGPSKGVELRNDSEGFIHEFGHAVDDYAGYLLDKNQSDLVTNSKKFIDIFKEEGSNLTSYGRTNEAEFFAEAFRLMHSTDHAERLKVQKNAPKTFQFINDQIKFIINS
Botulinum neurotoxin type A (Clostridium botulinum), sequence (P0DPI0 whole entry, looked up): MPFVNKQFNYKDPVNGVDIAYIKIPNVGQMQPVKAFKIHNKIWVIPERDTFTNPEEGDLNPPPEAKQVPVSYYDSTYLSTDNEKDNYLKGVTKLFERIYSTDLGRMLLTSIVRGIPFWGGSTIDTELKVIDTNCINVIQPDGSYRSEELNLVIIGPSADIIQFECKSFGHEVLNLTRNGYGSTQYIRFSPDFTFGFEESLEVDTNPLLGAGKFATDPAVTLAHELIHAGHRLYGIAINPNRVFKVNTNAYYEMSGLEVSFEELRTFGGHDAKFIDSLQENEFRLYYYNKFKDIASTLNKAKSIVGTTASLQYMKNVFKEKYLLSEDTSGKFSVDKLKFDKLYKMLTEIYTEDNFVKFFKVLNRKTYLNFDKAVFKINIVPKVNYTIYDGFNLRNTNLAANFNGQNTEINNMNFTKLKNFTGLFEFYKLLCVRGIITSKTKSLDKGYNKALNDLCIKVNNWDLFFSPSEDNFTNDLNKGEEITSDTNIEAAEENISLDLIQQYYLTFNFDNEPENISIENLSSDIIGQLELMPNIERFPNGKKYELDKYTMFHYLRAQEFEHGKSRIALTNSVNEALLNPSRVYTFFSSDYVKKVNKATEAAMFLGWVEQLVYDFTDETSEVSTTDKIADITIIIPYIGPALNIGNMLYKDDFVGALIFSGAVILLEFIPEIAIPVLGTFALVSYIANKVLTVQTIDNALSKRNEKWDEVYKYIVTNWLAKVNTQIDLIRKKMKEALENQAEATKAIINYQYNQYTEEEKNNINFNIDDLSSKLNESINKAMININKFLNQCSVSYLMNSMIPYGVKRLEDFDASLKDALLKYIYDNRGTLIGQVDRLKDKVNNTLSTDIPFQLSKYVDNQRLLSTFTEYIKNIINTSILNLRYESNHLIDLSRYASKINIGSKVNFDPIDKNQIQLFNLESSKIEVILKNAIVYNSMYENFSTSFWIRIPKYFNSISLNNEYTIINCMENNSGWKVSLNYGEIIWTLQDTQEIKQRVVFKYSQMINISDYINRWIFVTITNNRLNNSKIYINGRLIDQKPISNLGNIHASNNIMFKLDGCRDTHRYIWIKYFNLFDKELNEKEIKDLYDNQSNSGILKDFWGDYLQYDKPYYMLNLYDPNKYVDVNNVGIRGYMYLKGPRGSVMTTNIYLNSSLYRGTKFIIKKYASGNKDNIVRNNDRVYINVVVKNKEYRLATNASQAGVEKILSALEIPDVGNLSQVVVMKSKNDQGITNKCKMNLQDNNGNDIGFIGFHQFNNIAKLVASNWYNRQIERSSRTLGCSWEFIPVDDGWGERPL

COC(=O)C1=C(C)NC(C)=C([N+](=O)[O-])C1c1ccccc1C(F)(F)F (stereo not drawn)
inactive: [1] -0.4% | [2] -1% | [3] -11.2%

COc1cccc(-n2cc(CNCc3c(C(=O)N(C)C)nc4ccc(Cl)cn34)cn2)c1
inactive: [1] 1.3% | [2] -0.7% | [3] 7.5%

COc1ccc(CCN(C)CCCC(C#N)(c2cc(OC)c(OC)c(OC)c2)C(C)C)cc1OC (stereo not drawn)
inactive: [1] 5.3% | [2] 1.8% | [3] 6.4%

C/C(CCc1oc2ccc(Cl)cc2c1-c1ccc(C)o1)=N\O
inactive: [1] 1.6% | [2] -0.7% | [3] -3.2%

NC(=O)[C@@H]1[C@@H]2C(=O)N(c3ccc(F)cc3)C(=O)[C@@H]2[C@H]2C=Cc3ccccc3N21
inactive: [1] 0.9% | [2] 1.5% | [3] -5.6%

Cc1c2c(nc3c(C)cccc13)OC(C)C2 (stereo not drawn)
inactive: [1] 2.9% | [2] -2.4% | [3] -4.3%

CC(C)CC(NC(=O)C1CCCN1C(=O)OC(C)(C)C)C(=O)NCC(N)=O (stereo not drawn) (Boc-Pro-Leu-Gly-NH2; configuration not given here)
inactive: [1] 3.5% | [2] 0.3% | [3] 4.3%

O=C(NCc1ccccc1Cl)NC(=O)c1ccccc1
inactive: [1] -1.4% | [2] 0.8% | [3] 6.8%

Cc1ccc2c(c1)c(C)cc(=O)n2CCC(=O)O
inactive: [1] 0.8% | [2] -0.2% | [3] 1.1%

Cc1ccc(-n2ncc3c(Nc4cccc(C(=O)O)c4)ncnc32)cc1
inactive: [1] 0.7% | [2] -1.1% | [3] 1.7%

CC/C(=C1/C(=O)CC(C)(C)C(C(=O)OC)C1=O)N1CCCC1 (stereo not drawn)
inactive: [1] -4.4% | [2] -1.4% | [3] -9.3%

COC(=O)C1[C@H]2C(=O)N(Cc3cccs3)C[C@]23C=C[C@H]1O3 (stereo partly drawn)
inactive: [1] -0.5% | [2] -0.7% | [3] -4%

NC(=O)N1c2ccccc2C=Cc2ccccc21
inactive: [1] 1.3% | [2] -0.2% | [3] 8.1%

COc1ccc(CCN=C(N)C(C)c2ccccc2)cc1OC (stereo not drawn)
inactive: [1] -0.2% | [2] 0% | [3] 6.6%

Cc1ccccc1C(=O)NNc1ncnc2c1cnn2C
inactive: [1] 3.1% | [2] -0.7% | [3] 1.7%

CCOC(=O)C(Cc1cc(C(C)=O)ccc1OC(C)C)C(=O)OCC
inactive: [1] 0.4% | [2] -0.1% | [3] -1.9%

CC(=O)OCC(=O)[C@H]1CC[C@H]2[C@@H]3CC=C4C[C@@H](O)CC[C@]4(C)[C@H]3CC[C@]12C
inactive: [1] -1.9% | [2] -1.3% | [3] -7.4%

COc1ccc(Cc2nc(-c3ccc(Br)cc3)no2)cc1
inactive: [1] -0.7% | [2] -1.6% | [3] -5.8%

CCC(C)NCCOc1ccc(C(C)(C)c2ccccc2)cc1 (stereo not drawn)
inactive: [1] -2% | [2] 0.7% | [3] -12.8%

Cc1nc2ccccn2c(=O)c1CCN1CCC(C(=O)c2ccc(F)cc2)CC1
inactive: [1] 1.5% | [2] 0.8% | [3] -0.4%

CC(C)[C@H](NC(=O)[C@@H]1CSCN1C(=O)OC(C)(C)C)C(=O)NCC1CCC(C(=O)O)CC1 (stereo partly drawn)
inactive: [1] -1.3% | [2] -1.5% | [3] -2.2%

O=C(CCCn1c(=O)oc2ccccc21)N1CCN(c2ccc(F)cc2)CC1
inactive: [1] 1.1% | [2] 0.2% | [3] -4.7%

COc1cc(OC)c(C(=O)CCCN2CCCC2)c(OC)c1
inactive: [1] 2.9% | [2] -0.9% | [3] -2.6%

CC(C)[C@H]1CN(C)CCN1Cc1cn(C)nc1-c1cccc(Cl)c1
inactive: [1] 12% | [2] 8.3% | [3] 8.2%

COc1cccc2c1OCC1COc3c(c(=O)n(C)c(=O)n3C)C21 (stereo not drawn)
inactive: [1] 1.5% | [2] 0.5% | [3] 0.2%

COCC1CCCN(Cc2cn[nH]c2-c2cc3ccccc3o2)C1 (stereo not drawn)
inactive: [1] -0.1% | [2] -1.5% | [3] -3.9%

Cc1ccccc1OCC(O)CN1CCN(C)CC1 (stereo not drawn)
inactive: [1] 1% | [2] -0.4% | [3] -2.2%

N#C/C(=C/c1ccccc1)C(=O)NCc1ccccc1
inactive: [1] 5.2% | [2] 0.1% | [3] -7.6%

CC(C)(C)NCC(O)c1cc(O)cc(O)c1 (stereo not drawn)
inactive: [1] -5.4% | [2] 0.7% | [3] 3.9%

COC(=O)CN1C(=S)N(c2ccc(F)cc2)C(=O)C1CC(=O)Nc1ccccc1 (stereo not drawn)
inactive: [1] -5.7% | [2] -2% | [3] -5.6%

N/C(=N\OC(=O)CCCOc1ccc(Cl)cc1Cl)c1ccccn1
inactive: [1] 4% | [2] -0.3% | [3] -0.4%

CC(=O)NC1C(OCCOc2ccc(Cl)cc2Cl)OC(COC(C)=O)C(OC(C)=O)C1OC(C)=O (stereo not drawn)
inactive: [1] -1.5% | [2] -0.3% | [3] -0.7%

CC(NC(=O)c1ccc(N2CCNCC2)c([N+](=O)[O-])c1)C12CC3CC(CC(C3)C1)C2 (stereo not drawn)
inactive: [1] 0.1% | [2] -0.6% | [3] -5.2%

COc1cc(CNCc2ccc(OC)c(OC)c2OC)cc(OC)c1
inactive: [1] 0.5% | [2] -0.7% | [3] 5.3%

COc1cc(CNc2ccc(C)c(C)c2)cc(OC)c1OC
inactive: [1] 1.8% | [2] 0.5% | [3] -8.9%

COc1cccc(CN2CCN(C(=O)c3ccc(-c4ccccc4)cc3)CC2)c1
inactive: [1] 3.8% | [2] -0.4% | [3] -3.1%

CC(C)C1CC(CCNCc2ccc(N(C)C)cc2)(c2ccccc2)CCO1 (stereo not drawn)
inactive: [1] -3.7% | [2] -1.8% | [3] -9.1%

CCC(=O)O[C@]1(C(=O)CCl)[C@@H](C)C[C@H]2[C@@H]3CCC4=CC(=O)C=C[C@]4(C)[C@@]3(F)[C@@H](O)C[C@@]21C
inactive: [1] -0.5% | [2] -1.2% | [3] -3.4%

COc1ccc2[nH]cc(C(=O)CCl)c2c1
inactive: [1] -3.7% | [2] -1.3% | [3] -5.3%

CC(=O)N1CCN(c2ccc(NC(=O)/C=C/c3ccccc3)cc2)CC1
inactive: [1] 4.3% | [2] -0.3% | [3] -2.2%

Cc1ccc(C)c(OCCCC(C)(C)C(=O)O)c1
inactive: [1] 1.7% | [2] -0.3% | [3] 1.8%

Cc1csc(CCc2nc(C)cs2)n1
inactive: [1] 1.4% | [2] 0.2% | [3] -2.1%

O=C(c1ccco1)N1CCCN(Cc2nc(-c3ccc4c(c3)OCO4)no2)CC1
inactive: [1] 1% | [2] 0% | [3] 3.6%

NC(=O)C1CCCNC1 (stereo not drawn)
inactive: [1] 1.6% | [2] -0.4% | [3] 5.4%

OC(COCc1ccccc1)CN1CCN(Cc2ccc3c(c2)OCO3)CC1 (stereo not drawn)
inactive: [1] 0.6% | [2] 0.3% | [3] 2.8%

COc1ccc(Cc2noc(CN(C)CC3(N4CCOCC4)CCCCC3)n2)cc1OC
inactive: [1] 7.7% | [2] 4.3% | [3] -0.4%
